# tim10-1 inh: tim10-1 yeast growth inhibition; hit rate 2.2% among 330,000; inhibition, % at 20 µM; S. cerevisiae tim10-1 ts strain growth, BacTiter-Glo, 24 h; AID 463190;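 active = inhibition of at least 40%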;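 note: mutant grown at 25 °C; 0% = DMSO wells with yeast and 100% = wells holding no yeast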
# tim23-1 inh: tim23-1 yeast growth inhibition; AID 463212; hit rate 1.3% among 330,000; inhibition, % at 20 µM; S. cerevisiae tim23-1 growth, BacTiter-Glo luminescence, 24 h;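 active = growth inhibition of the mutant yeast at or above 50%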;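 note: temperature-sensitive mutant grown at 25 °C; plate controls were DMSO-treated mutant yeast for no effect and medium wells lacking yeast for full effect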
# NALP1 inh: inhibitors of NALP1 inflammasome in yeast; S. cerevisiae NALP1/ASC/caspase-1 growth, X-gal OD620, 72 h; inhibition, % at 10 µM; hit rate 0.61% among 280,000; AID 2071; in the data active = inhibition mostly above about 24%, no sharp cut-off; inactive = mostly below about 32%
# NALP3 yeast inh: NALP3 inhibition in yeast; Yeast reconstituted NLRP3/ASC/caspase-1, beta-gal luminescence, 24 h; inhibition, % at 10 µM; hit rate 0.39% among 330,000; AID 2825;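 active = inhibition of 50% or more; inactive = inhibition below 50%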;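 note: plate controls were induced DMSO wells for no effect and uninduced yeast grown without galactose for full effect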
# TIM10 inh: TIM10 yeast growth inhibition; S. cerevisiae TIM10 strain growth, BacTiter-Glo luminescence, 24 h; inhibition, % at 10 µM; hit rate 1.4% among 330,000; AID 463195;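 active = inhibition of 40% or more at the single tested concentration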;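 note: wild-type TIM10 isogenic control strain grown at permissive 25 °C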
# tim10 confirm: TIM10 yeast growth inhibition, confirmed; S. cerevisiae tim10 strain growth, BacTiter-Glo luminescence, 24 h; shares compounds with TIM10 inh; inhibition, % at 10 µM; hit rate 63% among 4,600;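 active = inhibition of yeast growth at or above a set limit in either of two replicates at 10 µM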;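 note: this counterscreen used the strain with wild-type TIM10; 0% = yeast with DMSO and 100% = medium wells lacking yeast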
# * = called active by the depositor; / = not tested or not shown. Compounds with a hit are over-represented: about 4% of the library has one in this group of screens.
SMILES,tim10-1 inh,tim23-1 inh,NALP1 inh,NALP3 yeast inh,TIM10 inh,tim10 confirm
CCOC(=O)c1c(C)[nH]c(C)c1C(=O)COC(=O)c1cc2ccccc2cc1OC,34,21,34,7,9,/
COC(=O)[C@@]1(C)[C@H]2C(=O)N(Cc3ccccc3)C(=O)[C@H]2[C@H]2CN=C(SCc3ccc(C#N)cc3)N21,19,44,/,/,7,/
NNc1nc(Nc2ccccc2)nc(N2CCCCC2)n1,32,37,-4,12,41*,6
Cc1ccc(-c2[nH]nc3c2C(c2ccoc2)C(C#N)=C(N)O3)cc1C (stereo not drawn),39,42,-12,6,41*,30
CCS(=O)(=O)N1CCC(C(=O)N2CCN(Cc3ccccc3)CC2)CC1,12,5,1,13,-37,/
COc1ccc(-c2nnc(SCc3cccc(C)c3)n2N)cc1,12,20,-14,8,25,/
COc1ccc(CCNC(=O)COC(=O)/C=C/c2cc(OC)c(OC)c(OC)c2)cc1OC,13,-2,3,5,-7,/
COc1ccccc1NC(=S)N(Cc1ccc(C)cc1)Cc1cccnc1,38,29,1,9,47*,15
C=CCn1c(SCC(=O)Nc2nnc(CC)s2)nnc1-c1ccncc1,10,10,-14,17,0,/
CCOC(=O)c1c(N)sc2c(OCC)c(Br)ccc12,30,47,4,24,41*,23
Cc1c(OC(C)C(=O)N2C[C@H]3C[C@@H](C2)c2cccc(=O)n2C3)ccc2c3c(c(=O)oc12)CCC3 (stereo partly drawn),16,5,0,9,-18,/
Cc1cc(C)c2c(N)c(C(=O)C(C)(C)C)sc2n1,24,-3,3,-9,8,/
COc1ccc(CCN(C)C(=O)c2cc(=O)c3ccccc3o2)cc1OC,10,16,14,0,12,/
O=C(Nc1ccc(C2CC2(Cl)Cl)cc1)c1ccccc1Br (stereo not drawn),32,42,22,16,41*,19
CCOC(=O)N1CCN(C(=O)c2ccc3c(c2)N=C(CC)c2cc(C)ccc2S3)CC1,21,30,-9,9,40*,6
O=C(NCc1ccc(F)cc1)C(c1ccco1)N(C(=O)c1csnn1)C1CC1 (stereo not drawn),9,16,-1,18,4,/
Cc1c(/C=N/NC(=O)CNc2ccccc2)c2ccccn2c1C(=O)c1ccc(Cl)cc1,7,26,21,11,15,/
COc1ccc(S(=O)(=O)N2CCC(c3cc(-c4cccc5ccccc45)n[nH]3)CC2)cc1,24,11,12,5,30,/
Cc1cccc(NC(=S)N/N=C/C(C)c2ccccc2)c1C (stereo not drawn),31,20,0,15,41*,36*
COc1ccc(-c2sc3cc4c(cc3c2C#Cc2cncn2C)OCO4)cc1,7,5,/,-33,13,/
Clc1ccc2c(c1)C(N1CCNCC1)Cc1ccccc1S2 (stereo not drawn),22,4,8,24,48*,-40
Cc1ccc(C)c(N2CCN(C(=O)C3CCN(S(=O)(=O)c4cccc5nsnc45)CC3)CC2)c1,36,-1,6,21,40*,32*
Cc1cc2occ(CC(=O)NC3=NCCS3)c2cc1C(C)C,33,4,27,4,40*,37*
CC(=O)c1sc(NC(=O)c2ccccc2)nc1-c1ccccc1,-6,24,0,1,34,/
CC(C)[C@H](NS(=O)(=O)c1ccccc1)C(=O)Nc1nccs1,7,10,/,20,3,/
SMILES,tim10-1 inh,tim23-1 inh,NALP1 inh,NALP3 yeast inh,TIM10 inh,tim10 confirm
Cc1ccc(NC(=O)C/C(N)=N/OC(=O)Nc2cccc(C)c2)cc1,40,16,/,-2,42*,28
CCOC(=O)N1CCN(C(=O)CS(=O)Cc2nc(-c3ccc(OC)c(OC)c3)oc2C)CC1 (stereo not drawn),6,14,18,-1,11,/
CN(C)CCN(C(=O)C1=COCCO1)c1nc2ccc(F)cc2s1,34,26,16,12,64*,13
O=C(CCc1nc(-c2ccccc2Cl)no1)Nc1cccnc1,15,9,17,10,-11,/
O=c1c(-c2nnc(SCc3ccc(Cl)c(Cl)c3)o2)cccn1Cc1ccccc1,33,42,-9,23,43*,30*
O=C(c1cn(-c2ccccc2)nc1-c1ccc(Br)cc1)N1CCOCC1,37,45,32,12,50*,-10

# From PubChem BioAssay
